8 compounds from PubChem BioAssay (Tox21) can be followed below.

Assay [1] is described as follows: qHTS assay to identify small molecule agonists of the androgen receptor (AR) signaling pathway in the presence of an antagonist - cell viability counter screen (AID 1259379). Further: nearly all actives have a fitted effect of over 25% in size. Further: potency means the concentration at half of the fitted maximal effect. The method, boiled down: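 Each compound was tested at 15 concentrations on MDA-kb2 cells in the presence of 3.0uM nilutamide. Viability was measured by CellTiter-Fluor fluorescence after a 16 hr incubation at 37C in a CO2-free atmosphere.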
Background: qHTS replaces the single test concentration by a dilution series.

Assay [2] in a line: qHTS assay to identify small molecule agonists of the estrogen receptor beta (ER-beta) signaling pathway - cell viability counter screen (AID 1259380). Further: nearly all actives have a fitted effect of over 30% in size. Further: potency means the concentration at half of the fitted maximal effect. The method, boiled down: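 Compounds dissolved in DMSO were pin-transferred onto ER-beta-UAS-bla HEK293T cells that had settled 6 hr, and exposure ran 16 hr at 37C. Following the reporter read, CellTiter-Glo luminescence after 30 min at room temperature indicated cytotoxicity.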

Assay [3] in a line: qHTS assay to identify small molecule antagonists of the estrogen receptor beta (ER-beta) signaling pathway - cell viability counter screen (AID 1259382). Further: nearly all actives have a fitted effect of over 55% in size. Further: potency means the concentration at half of the fitted maximal effect. The method, boiled down: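 CellTiter-Glo ATP luminescence measured after the LiveBLAzer read in the same wells; ER-beta-UAS-bla HEK293T cells, 16 hr compound treatment with 1nM 17-beta-estradiol agonist at 37C, 5% CO2.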
The target in assay [4] is Estrogen receptor (Homo sapiens) (UniProt P03372). Kind of assay: qHTS assay to identify small molecule agonists of the estrogen receptor alpha (ER-alpha) signaling pathway in the presence of an antagonist (AID 1259383; calls by dose curve; further: nearly all actives have a fitted effect of over 15% in size; further: potency means the concentration at half of the fitted maximal effect; on activation: top concentration of the series differs between compounds). The method, boiled down: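 Luminescent ERE-luciferase reporter, VM7Luc4E2 cells (endogenous ER-alpha); 10.0nM ICI-182,780 final; 15-point compound titration; 22hr at 37C; ONE-Glo, 30min RT.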

Assay [5] in a line: qHTS assay to identify small molecule agonists of the estrogen receptor alpha (ER-alpha) signaling pathway in the presence of an antagonist - cell viability counter screen (AID 1259386).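 Further: cells exposed to compounds for 22 h at 37 °C before the viability read; nearly all actives have a fitted effect of over 30% in size.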 Further: potency means the concentration at half of the fitted maximal effect. In short, it runs like this:
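Using estrogen-depleted VM7Luc4E2 cells, the 15-concentration compound series was applied together with 10.0nM ICI-182,780 and incubated 22hr at 37C/5% CO2. Cell viability was then scored by CellTiter-Fluor.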

Assay [6] concerns the target Progesterone receptor (Homo sapiens) (UniProt P06401). Kind of assay: qHTS assay to identify small molecule agonists of the progesterone receptor (PR) signaling pathway (AID 1346784; calls by dose curve; further: nearly all actives have a fitted effect of over 30% in size; further: potency means the concentration at half of the fitted maximal effect). In short, it runs like this:
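Fluorescence from LiveBLAzer B/G FRET substrate cleavage (2 hr, RT) reported PR activation in PR-UAS-bla HEK 293T cells treated 16 hr at 37C/5% CO2 with compounds; medium contained 2% charcoal-stripped FBS.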

Assay [7] has the same target. Kind of assay: qHTS assay to identify small molecule antagonists of the progesterone receptor (PR) signaling pathway (AID 1346795; active means well fitted inhibition curve with a large enough effect in the signal ratio in the repeat runs, not every such curve was filed as active; the % refers to the signal ratio; further: potency means the concentration at half of the fitted maximal effect). The method, boiled down:
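Fluorescence intensity measured 2 hr after adding beta-lactamase FRET substrate to PR-UAS-bla HEK293T cells that had been co-treated 16 hr with compound and 1 nM R5020 (final concentration) in 2% charcoal-stripped FBS.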

A short description of assay [8]: qHTS assay to identify small molecule antagonists of the progesterone receptor (PR) signaling pathway - cell viability counter screen (AID 1346798). Further: nearly all actives have a fitted effect of over 50% in size. Further: potency means the concentration at half of the fitted maximal effect. The method, boiled down: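 CellTiter-Glo luminescence; PR-UAS-bla HEK293T, 3,000 cells/well; compound + R5020, 16 hr, 37C/5% CO2; 30 min RT before read.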
The nature of assay [9]: qHTS assay to identify small molecule antagonists of the TGF-beta/Smad signaling pathway - cell viability counter screen (AID 1346824). Further: nearly all actives have a fitted effect of over 50% in size. Further: potency means the concentration at half of the fitted maximal effect. The method, boiled down: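 SBE-bla HEK 293T cells were plated overnight at 37 C, then given compounds in DMSO plus TGF-beta1 (added as 0.25 ng/mL solution) for 5 hr. After the bla read, CellTiter-Glo was added to the same wells and luminescence read after 30 min at room temperature.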

Assay [10] is described as follows: qHTS assay to identify small molecule agonists of the TGF-beta/Smad signaling pathway - cell viability counter screen (AID 1346829). Further: nearly all actives have a fitted effect of over 45% in size. Further: potency means the concentration at half of the fitted maximal effect. The method, boiled down: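 Here the cytotoxicity of library compounds is measured in SBE-bla HEK 293T cells treated for 5 hr, using CellTiter-Glo added to wells already read for the beta-lactamase reporter.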
Assay [11] is described as follows: Human pregnane X receptor (PXR) small molecule agonists, qHTS cell viability counter screen (AID 1346977). Further: nearly all actives have a fitted effect of over 50% in size. Further: potency means the concentration at half of the fitted maximal effect. In short, it runs like this:
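Viability counter screen: CellTiter-Fluor signal in PXR-Luc HepG2 cells, 24hr compound exposure, 37C, 5% CO2.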

Assay [12] in a line: Caspase-3/7 induction in HepG2 cells by small molecules, qHTS assay (AID 1346978). Further: nearly all actives have a fitted effect of over 15% in size. The method, boiled down: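 Wild-type HepG2 cells (2,000/well) were settled 5 h at 37 C, 5% CO2, then exposed to compounds in DMSO for 17 h. Caspase-3/7 activity was read by luminescence 30 min after adding Caspase-Glo 3/7 reagent at room temperature.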
Assay [13] can be described thus: qHTS assay to identify small molecule agonists of the progesterone receptor (PR) signaling pathway - cell viability counter screen (AID 1346799; calls by dose curve; further: nearly all actives have a fitted effect of over 45% in size; further: potency means the concentration at half of the fitted maximal effect). The method, boiled down:
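In parallel with the beta-lactamase readout, cytotoxicity toward PR-UAS-bla HEK293T cells was measured by CellTiter-Glo luminescence following 16 hr compound incubation in 2% charcoal-stripped FBS medium.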

Assay [14] in a line: qHTS assay to identify small molecule agonists of the TGF-beta/Smad signaling pathway (AID 1346859; active means well fitted activation curve with a large enough effect in the signal ratio in the repeat runs, not every such curve was filed as active; the % refers to the signal ratio; further: series mostly up to about 77 µM). In short, it runs like this: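 After overnight seeding, SBE-bla HEK 293T cells are dosed with compounds in DMSO and kept 5 hr at 37 C, 5% CO2. LiveBLAzer-type FRET substrate is then applied for 2 hr at room temperature.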
A short description of assay [15]: qHTS assay to identify small molecule agonists or antagonists of the thyroid stimulating hormone receptor (TSHR) signaling pathway - wild type cell line counter screen (AID 1259384; calls by dose curve). In short, it runs like this:
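Wild-type HEK293 cells were plated 18 h at 37 C/5% CO2, pin-dosed with compound plus Ro20-1724 medium, held 30 min at room temperature, then given cAMP-d2 and anti-cAMP-cryptate; fluorescence was read after 1 h. Fifteen concentrations, triplicate.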

Assay [16] concerns the target Thyrotropin receptor (Homo sapiens) (UniProt P16473). Nature of the assay: qHTS assay to identify small molecule antagonists of the thyroid stimulating hormone receptor (TSHR) signaling pathway (AID 1259385; calls by dose curve; further: nearly all actives have a fitted effect of over 20% in size). The method, boiled down: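 TSHR-HEK293 cells were plated and held 18 h at 37C/5% CO2, then given compound plus Ro20-1724 and stimulated with TSH at 1.5 ng/mL final. After 30 min at room temperature, cAMP was detected with cAMP-d2/anti-cAMP-cryptate (1 h) by fluorescence.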

Assay [17] has as its target Thyrotropin-releasing hormone receptor (Homo sapiens) (UniProt P34981). Kind of assay: qHTS assay to identify small molecule agonists of the thyrotropin-releasing hormone receptor (TRHR) signaling pathway (AID 1346891; calls by dose curve;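 further: HEK293 cells expressing TRHR with calcium dye readout; series mostly up to about 58 µM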). In short, it runs like this:
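Compounds were tested as agonists at 15 concentrations, in triplicate, on TRHR-Hek293 cells; calcium-sensitive dye fluorescence was recorded for 3 min following addition.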

Values without a mark were called inactive. Inconclusive results are not listed. Activity calls are given as the source filed them. Unless noted, the call rests on the fitted dose curve; in most records, active means well fitted curve in the direction sought with a large enough effect in the repeat runs; inconclusive means weak or mixed curves; inactive means no such curve, though single readings can be large; an effect the other way counts as inactive or inconclusive.
On the % scale 0 is the no-effect control and ±100 the full control effect.

Sequence of Thyrotropin-releasing hormone receptor (Homo sapiens) (P34981 whole entry, looked up): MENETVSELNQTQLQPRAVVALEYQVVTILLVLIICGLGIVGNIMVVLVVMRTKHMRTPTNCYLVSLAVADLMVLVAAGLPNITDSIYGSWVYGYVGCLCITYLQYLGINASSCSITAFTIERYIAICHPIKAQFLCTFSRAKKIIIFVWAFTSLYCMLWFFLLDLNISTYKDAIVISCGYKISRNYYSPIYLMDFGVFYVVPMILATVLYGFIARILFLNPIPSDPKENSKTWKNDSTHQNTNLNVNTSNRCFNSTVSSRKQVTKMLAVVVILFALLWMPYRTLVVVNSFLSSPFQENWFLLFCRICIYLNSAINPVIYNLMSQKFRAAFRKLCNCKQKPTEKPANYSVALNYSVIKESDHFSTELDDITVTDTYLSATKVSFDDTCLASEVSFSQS
Sequence of Thyrotropin receptor (Homo sapiens) (P16473 whole entry, looked up): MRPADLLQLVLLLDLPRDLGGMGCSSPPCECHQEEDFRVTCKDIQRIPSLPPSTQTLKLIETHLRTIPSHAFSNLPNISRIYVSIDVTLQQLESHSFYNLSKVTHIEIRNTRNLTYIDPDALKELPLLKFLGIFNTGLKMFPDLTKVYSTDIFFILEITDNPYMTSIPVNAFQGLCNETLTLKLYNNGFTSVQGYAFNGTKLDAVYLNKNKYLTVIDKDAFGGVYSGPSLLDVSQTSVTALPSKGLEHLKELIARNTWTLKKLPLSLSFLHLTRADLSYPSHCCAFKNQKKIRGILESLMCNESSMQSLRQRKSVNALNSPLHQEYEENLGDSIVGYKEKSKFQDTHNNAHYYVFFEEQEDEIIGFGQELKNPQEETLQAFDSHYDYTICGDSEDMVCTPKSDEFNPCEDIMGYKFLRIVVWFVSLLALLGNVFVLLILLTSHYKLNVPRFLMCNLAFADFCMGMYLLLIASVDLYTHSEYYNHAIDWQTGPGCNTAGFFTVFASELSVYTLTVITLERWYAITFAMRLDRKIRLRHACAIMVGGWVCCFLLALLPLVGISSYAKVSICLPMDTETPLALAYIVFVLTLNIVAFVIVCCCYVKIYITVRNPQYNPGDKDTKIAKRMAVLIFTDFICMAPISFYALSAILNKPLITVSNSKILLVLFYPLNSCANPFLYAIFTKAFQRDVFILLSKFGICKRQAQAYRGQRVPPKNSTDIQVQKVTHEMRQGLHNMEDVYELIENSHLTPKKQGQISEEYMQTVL
Sequence of Progesterone receptor (Homo sapiens) (P06401 whole entry, looked up): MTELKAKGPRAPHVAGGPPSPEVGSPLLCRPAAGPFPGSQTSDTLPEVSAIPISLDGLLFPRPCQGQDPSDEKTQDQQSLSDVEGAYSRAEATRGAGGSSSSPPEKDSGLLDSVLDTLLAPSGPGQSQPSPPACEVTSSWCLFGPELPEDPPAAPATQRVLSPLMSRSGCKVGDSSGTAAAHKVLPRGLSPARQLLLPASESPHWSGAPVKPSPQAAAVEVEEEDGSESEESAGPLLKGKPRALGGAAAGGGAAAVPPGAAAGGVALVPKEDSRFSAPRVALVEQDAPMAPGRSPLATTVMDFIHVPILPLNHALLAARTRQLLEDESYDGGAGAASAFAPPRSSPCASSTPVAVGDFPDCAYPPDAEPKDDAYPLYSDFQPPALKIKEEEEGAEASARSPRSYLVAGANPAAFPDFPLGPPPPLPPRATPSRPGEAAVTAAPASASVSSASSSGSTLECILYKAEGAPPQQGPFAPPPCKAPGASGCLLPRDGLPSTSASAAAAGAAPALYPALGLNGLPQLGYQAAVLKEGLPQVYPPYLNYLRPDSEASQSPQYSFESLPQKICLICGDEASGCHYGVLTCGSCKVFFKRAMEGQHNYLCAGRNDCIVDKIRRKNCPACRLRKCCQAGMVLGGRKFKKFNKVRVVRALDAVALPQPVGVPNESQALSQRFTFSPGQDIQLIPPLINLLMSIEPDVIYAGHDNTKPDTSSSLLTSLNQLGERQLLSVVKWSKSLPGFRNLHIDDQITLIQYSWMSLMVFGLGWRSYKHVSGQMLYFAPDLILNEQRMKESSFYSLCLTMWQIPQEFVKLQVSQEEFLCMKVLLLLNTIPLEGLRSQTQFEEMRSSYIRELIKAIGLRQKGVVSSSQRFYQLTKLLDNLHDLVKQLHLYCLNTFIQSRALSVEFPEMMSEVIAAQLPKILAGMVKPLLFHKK
Sequence of Estrogen receptor (Homo sapiens) (P03372 whole entry, looked up): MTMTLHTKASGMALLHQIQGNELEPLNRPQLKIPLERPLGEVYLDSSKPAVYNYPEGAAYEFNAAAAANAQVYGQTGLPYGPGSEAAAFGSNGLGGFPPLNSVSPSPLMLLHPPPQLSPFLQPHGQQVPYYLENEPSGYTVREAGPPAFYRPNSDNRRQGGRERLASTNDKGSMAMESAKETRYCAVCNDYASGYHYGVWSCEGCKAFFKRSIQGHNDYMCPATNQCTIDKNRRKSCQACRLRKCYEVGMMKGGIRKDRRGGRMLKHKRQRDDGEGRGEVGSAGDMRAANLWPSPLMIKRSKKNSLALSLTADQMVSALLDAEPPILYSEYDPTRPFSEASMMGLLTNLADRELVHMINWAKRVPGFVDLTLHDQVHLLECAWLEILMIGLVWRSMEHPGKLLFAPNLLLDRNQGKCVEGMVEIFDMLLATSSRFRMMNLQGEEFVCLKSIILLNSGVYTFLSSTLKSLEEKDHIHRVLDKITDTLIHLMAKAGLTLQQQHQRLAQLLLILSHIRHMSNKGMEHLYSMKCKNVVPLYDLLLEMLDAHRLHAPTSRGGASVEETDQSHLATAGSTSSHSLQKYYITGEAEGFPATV

As to `Cc1cc(Cl)ccc1O[C@H](C)C(=O)O`, the Potency entry in assay [1], in assay [2], in [3], in assay [4], in assay [5] and in [6] was “inactive” throughout. The Potency result in assay [7], in [8], in assay [9], in assay [10], in assay [11] and in assay [12] was “inactive” throughout.
Regarding `CC(=[OH+])/C=C(/C)[O-].CC(=[OH+])/C=C(\C)[O-].CC(=[OH+])/C=C(\C)[O-].[Al]`, the Potency result in assay [1], in [2], in [3], in assay [4], in assay [5] and in assay [6] was “inactive” in each case. Moreover, the Potency result in [8], in [13], in assay [9], in assay [10], in assay [11] and in assay [12] was “inactive” throughout. Moreover, the call in assay [14] was inactive.
Turning to `CCCCCCCCCCCCBr`, the Potency result in [1], in assay [4], in assay [16], in [5], in [6] and in [9] was “inactive” throughout. In addition, the Potency entry in assay [10], in assay [17], in assay [11] and in assay [12] was “inactive” each time. For the same compound, the Potency in assay [2] was 43.3 µM (active). The compound was called inactive in assay [15] and in assay [14].
Take `CC(=[OH+])/C=C(/C)[O-].CC(=[OH+])/C=C(\C)[O-].CC(=[OH+])/C=C(\C)[O-].[Fe]`: the Potency result in assay [1], in assay [2], in assay [3], in [4], in assay [5] and in assay [6] was “inactive” each time. In addition, the Potency entry in assay [8], in assay [13], in assay [9], in [10], in assay [11] and in assay [12] was “inactive” throughout. Moreover, the call in assay [14] was inactive.
As for `CC(Cc1ccc(C(C)(C)C)cc1)CN1C[C@@H](C)O[C@@H](C)C1` (some centres not stated), the Potency entry in assay [1], in [2], in [3], in assay [5], in [7] and in assay [9] was “inactive” throughout. In addition, the Potency result in assay [10], in assay [11] and in assay [12] was “inactive” in each case. In addition, in assay [14], the outcome was inactive.
With `c1ccc(Nc2ccc3ccccc3c2)cc1`, the Potency result in [1], in assay [16], in assay [5], in assay [6], in assay [8] and in [13] was “inactive” each time. Moreover, the Potency entry in [9], in [10], in assay [17], in [11] and in assay [12] was “inactive” each time. The values for the Potency in assay [2], in [4] and in assay [7] were 68.2 µM (active), 8.63 µM (active) and 17.2 µM (active), respectively. Besides, the outcome in assay [15] and in [14] was inactive.
Turning to `BrC(Br)Br`, the Potency entry in [1], in [2], in assay [3], in assay [16], in assay [5] and in assay [7] was “inactive” throughout. For the same compound, the Potency entry in assay [8], in assay [9], in assay [10], in assay [11] and in [12] was “inactive” throughout. Further, the outcome in [15] and in assay [14] was inactive. In [6], the Potency is 7.7 µM (active).
As to `CN(C)C(=S)[S-].CN(C)C(=S)[S-].[Cu+2]`, the Potency in assay [1] was 3.33 µM (active); in assay [2] it was 5.92 µM (active); in assay [3] it was 7.45 µM (active); in assay [5] it was 13.2 µM (active); in assay [8], 1.18 µM (active); in assay [13] it was 1.49 µM (active). Also, the Potency is 4.23 µM (active) in assay [9], 9.46 µM (active) in assay [10] and 5.92 µM (active) in assay [11]. Also, in assay [14], the activation was -6.22% [at 15.8 µM]. For the same compound, in assay [12], the caspase activation is -18.7% [at 19 µM].
